In paper PMC4336329 (PLoS ONE, 2015):
Screen size: about 310,000 compounds; about 14,000 (4.5%) showed an effect of 50% or more. Effects have a minus sign here. Only a selection was taken, and strong results are over-represented in it overall.

molecular target: human ether-à-go-go-related gene (hERG) potassium channel (human, UniProt Q12809); experiment: primary screen, population patch clamp on CHO cells stably expressing hERG; higher = less effect of the substance
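Note: peak tail current of the secondary pulse compared with the same well before compound.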

Sequence of human ether-à-go-go-related gene (hERG) potassium channel (Q12809 whole entry, looked up): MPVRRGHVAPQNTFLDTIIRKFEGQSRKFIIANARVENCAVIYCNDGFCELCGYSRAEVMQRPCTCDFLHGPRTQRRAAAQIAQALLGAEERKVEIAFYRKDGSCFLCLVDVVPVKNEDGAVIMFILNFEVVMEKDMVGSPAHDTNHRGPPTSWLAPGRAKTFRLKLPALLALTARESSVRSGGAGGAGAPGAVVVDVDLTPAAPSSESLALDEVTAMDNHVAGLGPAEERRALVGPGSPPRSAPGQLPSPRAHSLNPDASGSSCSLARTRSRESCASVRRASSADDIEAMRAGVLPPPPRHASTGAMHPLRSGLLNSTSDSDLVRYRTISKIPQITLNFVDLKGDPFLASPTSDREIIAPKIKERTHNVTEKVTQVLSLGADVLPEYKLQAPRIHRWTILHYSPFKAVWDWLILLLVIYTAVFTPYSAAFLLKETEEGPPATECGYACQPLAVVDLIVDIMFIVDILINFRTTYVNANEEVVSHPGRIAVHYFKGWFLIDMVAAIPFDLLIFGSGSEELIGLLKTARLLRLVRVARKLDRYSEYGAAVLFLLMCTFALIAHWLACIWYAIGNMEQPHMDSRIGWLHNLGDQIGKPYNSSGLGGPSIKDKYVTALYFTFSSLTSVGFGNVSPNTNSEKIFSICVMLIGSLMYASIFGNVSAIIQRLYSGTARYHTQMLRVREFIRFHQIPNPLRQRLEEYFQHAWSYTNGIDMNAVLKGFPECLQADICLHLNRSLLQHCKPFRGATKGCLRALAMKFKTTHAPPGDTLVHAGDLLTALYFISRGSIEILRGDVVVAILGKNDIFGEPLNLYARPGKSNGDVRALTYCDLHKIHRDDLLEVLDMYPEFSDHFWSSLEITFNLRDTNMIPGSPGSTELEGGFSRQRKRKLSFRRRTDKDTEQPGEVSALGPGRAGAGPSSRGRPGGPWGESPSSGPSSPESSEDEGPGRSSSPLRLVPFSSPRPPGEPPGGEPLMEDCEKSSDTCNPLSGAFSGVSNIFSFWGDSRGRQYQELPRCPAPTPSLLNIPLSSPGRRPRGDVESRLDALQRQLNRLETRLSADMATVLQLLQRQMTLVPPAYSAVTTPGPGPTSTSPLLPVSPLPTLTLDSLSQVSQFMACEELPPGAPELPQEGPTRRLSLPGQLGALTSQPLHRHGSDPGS

Structure (SMILES) | hERG current change (%, negative = inhibition) at 10uM [%]
Cc1cc(C)n2nnnc2n1 | 18.5
Cc1nccn1CC(O)COc1ccccc1 (stereo not shown) | -0.412
Cc1c(C(=O)N2CCN(CCc3ccccn3)CC2)oc2ccc(Cl)cc12 | -81.1
NNC(=O)c1ccc2[nH]c3c(c2c1)CCCC3 | 5.31
O=C(c1ccco1)N1CCN(C(=O)c2cc(Cl)nc3ccccc23)CC1 | -35.2
COc1ccccc1NS(=O)(=O)c1cccc(NC(=O)c2ccc3ccccc3n2)c1 | 3.05
COC(=O)c1[nH]c2ccc(Cl)cc2c1NC(=O)CCN1CCN(C2CCCCC2)CC1 | -80
O=C(NCCCn1ccnc1)/C(=C\c1ccccc1Cl)NC(=O)c1ccccc1 | -41.2
CC(C)Cn1c(SCC(=O)c2ccc(Cl)s2)nnc1-c1ccco1 | -76.7
C=CCNC(=O)C(C)N1c2cccc3cccc(c23)S1(=O)=O (stereo not shown) | 9.53
Cc1ccc(SCC(=O)NCc2ccncc2)cc1 | -6.77
COc1ccc(C(=O)NC2CC(C)(C)Cc3c2cnn3-c2ccccc2C)o1 (stereo not shown) | -30.5
COC(=O)c1c(NC(=O)CSc2nnnn2-c2ccccc2)sc2c1CCC(C(C)(C)C)C2 (stereo not shown) | -1.38
O=C(CCN1C(=O)c2ccccc2C1=O)C1=NN[C@@H]2C(=O)N(c3ccc(F)cc3)C(=O)[C@H]12 | -5.4
CCOc1ccc(S(=O)(=O)N2CCC(C(=O)NCc3cccnc3)CC2)cc1 | -27.1
O=[N+]([O-])c1cc(CN2CCN(c3ccccc3)CC2)c(O)c2ncccc12 | -7.8
O=C(CSc1nnc(NC(=O)c2ccco2)s1)NC1CCCCC1 | 2.07
COc1ccc(N2C(=O)c3ccc(NC(C)=O)cc3C2=O)cc1 | 20.2
O=C(C1CCN(S(=O)(=O)c2cccc3cccnc23)CC1)N1CCN(C2CCCCC2)CC1 | -0.647
COc1cc(OC)c(OC)cc1CN1CCN(C(=O)Cc2ccccc2)CC1.O=C(O)C(=O)O | 5.5
CCOc1ccc(-c2nnc(SCC(=O)N(CC)CC)n2N)cc1 | 5.1

Structure (SMILES) | hERG current change (%, negative = inhibition) at 10uM [%]
Cc1cc(C(C)(C)C)c(OC(=O)[C@@H]2OC(c3ccccc3)=C[C@H]2c2ccccc2)c(C(C)(C)C)c1 | 7.58
CCN(CC)CCN(C(=O)c1ccc(C(C)=O)cc1)c1nc2ccc(Cl)cc2s1.Cl | -30.2
Cc1ccc(N2C(=O)CC(N3CCc4ccccc43)C2=O)cc1Cl (stereo not shown) | 15.6
CCCCON1C(=O)c2cccc3cccc(c23)C1=O | -4.38
Cc1nccn1CC(O)COc1ccc([N+](=O)[O-])cc1 (stereo not shown) | -66.2
O=C(C1CCN(S(=O)(=O)c2ccc(F)cc2)CC1)N1CCOCC1 | 15.3
COc1ccc(C(=O)C[n+]2ccc3c(c2)nc(-c2cc(OC)c(OC)cc2OC)n3C)cc1.[Br-] | 6.93
COC(=O)c1ccc(COc2cccc3c2CCN(Cc2cccc(C)c2)C3=O)o1 | -3.41
N#C/C(=C\N1CCN(Cc2ccc3c(c2)OCO3)CC1)c1nc2ccccc2s1 | -52.8
COc1ccc(CN2CCCN(S(=O)(=O)c3ccc(Br)cc3)CC2)cc1 | -74.4
COc1ccc(C(=O)Nc2ccc(-c3cn4ccsc4n3)cc2)cc1S(=O)(=O)N1CCOCC1 | -9.6
CCOC(=O)C1(CC2CC2)CCN(Cc2cnc(-c3ccccc3C)nc2)CC1 | -10.4
CC(=O)Nc1sc2c(c1CN1CCN(C)CC1)CCCC2 | -1.92
COc1ccc(-c2cc3c(=O)n(CC(=O)Nc4cccc(Cl)c4)nc(C)n3n2)cc1 | 14.8
CCc1ccccc1NC(=O)c1ccccc1N1C(=O)C2C3C=CC(C3)C2C1=O (stereo not shown) | 18.3
CCN(Cc1ccc(OC)c(F)c1)C(=O)c1oc2ccccc2c1COC | -54.6
COc1ccc2cc1Oc1ccc(cc1)C[C@H]1c3cc(c(OC)cc3CCN1C)Oc1c(O)c(OC)cc3c1[C@H](C2)N(C)CC3 | -47.7
CO/N=C/C=C1/N(C)c2ccccc2C1(C)C | 19.8
C/C(=N\O)C(C)(C)Nc1ccccc1F | 4.26
Cc1ccc(-c2nc(C(=O)NCCCN3CCOCC3)cc3c2[nH]c2ccccc23)cc1 | -15
O=C(c1ccc2c3c(cccc13)CC2)C1CCCN(Cc2ncc[nH]2)C1 (stereo not shown) | -55.7

Structure (SMILES) | hERG current change (%, negative = inhibition) at 10uM [%]
CCn1c(=O)c(C(=O)NNS(=O)(=O)c2ccc(NC(=O)OC)cc2)c(O)c2ccccc21 | -56.3
COc1cccc(CC2(CO)CCCN(CC3=Cc4cc(Cl)ccc4OC3)C2)c1 (stereo not shown) | -7.49
Cc1ccc(CSCC(=O)N/N=C/c2cccc(OC3CSC3)c2)cc1 | 11.4
CC(NC(=O)C1CCN(C(=O)[C@@H]2Cc3ccccc3CN2)CC1)c1ccccc1 (stereo partly shown) | -25.7
COc1ccc(-c2c[n+]3c(n2-c2ccc(C)cc2)CCCCC3)cc1.[Br-] | -48.2
O=C(O)c1cccc(OS(=O)(=O)c2cc(Br)ccc2Br)c1 | -9.65
Cl.O=C(CCN1CCCCCC1)Nc1ccc(F)cc1 | -42.8
CCCc1cc(=O)oc2c(C)c(OCC(=O)NCCN3CCOCC3)ccc12 | -31.6
COc1ccc(S(=O)(=O)N2CCOCC2)cc1NC(=O)CSc1ccc(F)cc1 | -42.6
CCOc1ccc(Br)cc1C(=O)N/N=C/c1ccccn1 | -40.8
CC(=O)C[C@H]1c2ccccc2S(=O)(=O)N1c1ccccc1 | 23
CC1CCN(c2nc(-c3ccc(F)cc3)cc(C(F)(F)F)n2)CC1 | 15.6
CCN(CC)S(=O)(=O)c1ccc(Oc2ccccc2OC)cc1 | -65.3
COc1ccc(-c2sc(Nc3ccccc3)n[n+]2-c2ccc(F)cc2)cc1Br.[Cl-] | 4.03
CCOCCCN(C(=O)c1snc(C(N)=O)c1N)C(C(=O)NC1CCCC1)c1ccc(F)cc1 (stereo not shown) | -12
Cc1cc(-c2nn(-c3ccccc3F)cc2CN2CCN(c3ccccn3)CC2)c(C)s1 | 18.6
COc1ccc(CCNC(=O)C2CCCN(Cc3nc(-c4ccccc4C)oc3C)C2)cc1OC (stereo not shown) | -57.7
COc1cc(C(C)=O)ccc1OCC(=O)Nc1ccc(C)c(S(=O)(=O)N2CCCCCC2)c1 | -26.3
Cl.Clc1ccc(CN2C3=NCCN3c3ccccc32)cc1Cl | -75.9
